From PubChem BioAssay (NCATS) come the findings set out here.

Each structure is given as a SMILES string. Results filed as inconclusive are left out. A number with no mark means an inactive call. Active and inactive are the calls of the source. Calls come from the whole dose curve; as a rule, active = well fitted curve in either direction with a large enough effect (not every such curve was filed as active); inconclusive = small, poorly fitted or top-dose-only effect, or another doubt; inactive = flat fitted curve, though single readings scatter.
% is set by controls: 0 for no effect and ±100 for the full control effect.

One assay in a line: AP1 Signaling Pathway (AID 357).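 Note: ME-180 reporter cells stimulated with EGF at its EC50 level.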 Particulars: ME-180 (cervical carcinoma) AP-1-bla reporter, EGF-induced, beta-lactamase ratio, 5 h; at 17.2 µM (top of the series) unless noted. The procedure, abridged: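 A ratiometric CCF4 readout (405 nm excitation; 460 and 530 nm emission) quantified AP-1-driven beta-lactamase in ME-180 cells after 5 h with compound and EC50 EGF; AC50 values were derived for activators and inhibitors.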
Turning to `CCCCCOc1ccccc1C(=O)NCCCC(=O)O`, the activity change, negative = inhibition is 2.16%.

Regarding `C=CCOc1nc2c(c(=O)n(C)c(=O)n2C)n1Cc1ccc(Cl)cc1`, the activity change, negative = inhibition was -1.14%.

For `CCCOc1ccc(/C(O)=C2/C(=O)C(=O)N(CCN3CCOCC3)C2c2ccccc2)cc1` (stereo not given), the activity change, negative = inhibition was -16.7%.

`Cc1ccc2cc(CN(C(=O)c3ccco3)c3ccccc3)c(=O)[nH]c2c1`: the activity change, negative = inhibition was -24.5%.

In the case of `CCCNC(=O)N(C)c1nncnc1C(=O)NC`, the activity change, negative = inhibition was -9.23%.

Consider `CC(=O)N1CCN(C2c3cccc4cccc(c34)C2NS(=O)(=O)c2ccccc2)CC1` (stereo not given), for which the activity change, negative = inhibition is -3.48%.

Turning to `CCN(CC)S(=O)(=O)c1cccc2c(N(C)C)cccc12`, the activity change, negative = inhibition was -13.4%.

With `Cc1cc(N2C(=O)C(=O)/C(=C(/O)c3ccccc3)C2c2cccs2)no1` (stereo not given), the activity change, negative = inhibition was -22.3%.

`CC1C[C@@]2(NC(=O)NC2=O)C(C)CN1C` (stereo not given in full): the activity change, negative = inhibition was 5.36%.

On to `CCOC(=O)c1ccc(N2CC(O)=C(c3nc4ccccc4c(=O)[nH]3)C2=N)cc1`, for which the activity change, negative = inhibition is -27.9%.

In the case of `COC(=O)c1ccc(CSc2nc(N3CCOCC3)c3c(c2C#N)CC(C)(C)OC3)o1`, the activity change, negative = inhibition was -9.04%.

As to `CCC(CC)C1C(C#N)=C(N)Oc2n[nH]c(C)c21` (stereo not given), the activity change, negative = inhibition is -22.7%.

In the case of `COc1ccc(C(=O)NCC(=O)n2nc(C)cc2C)cc1OC`, the activity change, negative = inhibition is 6.38%.

Regarding `CC(C)CC(=O)Nc1ncnc2c1C(=O)CC(C)(C)C2`, the activity change, negative = inhibition is 1.69%.

In the case of `c1ccc(CSc2nnc(SCc3ccccn3)s2)nc1`, the activity change, negative = inhibition was -9.4%.

As to `O=C(O)C1CCCCN1S(=O)(=O)c1cccc2nsnc12` (stereo not given), the activity change, negative = inhibition is 0.243%.

As for `Cn1c(=O)c2c3c(sc2n2c(SCC(N)=O)nnc12)CC(C(C)(C)C)CC3` (stereo not given), the activity change, negative = inhibition is -9.72%.

For the compound `CCOC(=O)C(NC=O)(NC(C)(C)C)C(=O)OCC`, the activity change, negative = inhibition was -2.44%.

As to `CCOC(=O)c1ccc(NC(=O)COc2ccccc2OC)cc1`, the activity change, negative = inhibition is -16.3%.

For `O=S(=O)(/C=C/c1ccccc1)Nc1ccc2c(c1)OCO2`, the activity change, negative = inhibition is -20.8%.

For `CC(C)(C)NC(=O)/C=N/O`, the activity change, negative = inhibition was 10.5%.

Consider `Cc1ccc(OCC(=O)N(C)CCc2ccccn2)cc1`, for which the activity change, negative = inhibition was -3.13%.

In the case of `O=C(O)c1cc2sccc2s1`, the activity change, negative = inhibition is -0.721%.

`COc1cc(C2C(C(C)=O)=C(O)C(=O)N2c2ccc(Br)cn2)ccc1O` (stereo not given): the activity change, negative = inhibition is 2.47%.

In the case of `Cc1[nH]c2ccc(F)cc2c(=O)c1SC(F)(F)C(F)C(F)(F)F` (stereo not given), the activity change, negative = inhibition is -31.7%.

As for `CN(C)CC(O)COc1ccc(C(C)(C)c2ccc(OCC(O)CN(C)C)cc2)cc1` (stereo not given), the activity change, negative = inhibition is -0.00757%.

Take `CCC(CC)n1[nH]c(=O)cc1N`: the activity change, negative = inhibition was -9.54%.

Regarding `COc1ccc(C(C)=O)cc1CSCCC(=O)O`, the activity change, negative = inhibition was 3.88%.

For `COc1ccc(NC2CC(=O)N(C)C2=O)cc1` (stereo not given), the activity change, negative = inhibition was 9.53%.

Turning to `Cc1nnc2n(-c3ccccc3)c(=O)c3c4c(sc3n12)COC(C)(C)C4`, the activity change, negative = inhibition is 4.08%.

Consider `CN1C(=O)NC(c2ccccc2)C2=C1CN(Cc1ccccc1)C2=O` (stereo not given), for which the activity change, negative = inhibition was -1.08%.

With `COc1cccc(N2CCN(c3ncnc4c3[nH]c3ccc(F)cc34)CC2C)c1` (stereo not given), the activity change, negative = inhibition was -121% (active).

As for `N#Cc1c(-c2ccco2)cc(C2CC2)nc1N`, the activity change, negative = inhibition was -6.96%.

As for `COC(=O)c1ccc(C2/C(=C(/O)c3ccc(OC)cc3)C(=O)C(=O)N2c2cc(C)on2)cc1` (stereo not given), the activity change, negative = inhibition is -14%.

`CC(=O)[C@H]1CC[C@H]2[C@@H]3CCC4=CC(=O)CC[C@]4(C)[C@H]3[C@H](O)C[C@]12C`: the activity change, negative = inhibition is -0.48%.

As for `Cc1ccc(N2C(=O)CC3(CC4C=CC3C4)C2=O)cc1` (stereo not given), the activity change, negative = inhibition was 28.9%.

Regarding `COc1cccc(/C(O)=C2/C(=O)C(=O)N(CCN(C)C)C2c2ccc(Br)cc2)c1` (stereo not given), the activity change, negative = inhibition is -1.11%.

On to `CC(C)C1Cc2c(sc3c2c(=O)n(Cc2ccccc2)c2nncn32)CO1` (stereo not given), for which the activity change, negative = inhibition was -0.408%.

`Cc1cc(C)c2nc(SCCC#N)nc(C)c2c1`: the activity change, negative = inhibition was -4.73%.

With `COc1cc(-c2nn3c(-c4ccco4)nnc3s2)cc(OC)c1OC`, the activity change, negative = inhibition was -2.59%.

The nature of the next assay: NFAT Signaling Pathway (AID 444).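 Note: carbachol stimulus at about its EC50 of 1 µM final.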 As to conditions: Jurkat NFAT-bla M1, carbachol, beta-lactamase ratio, 5 h; at 17.2 µM (top of the series) unless noted. In a few lines: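 Jurkat cells with NFAT-driven β-lactamase reporter and co-expressed M1 receptor, stimulated with carbachol (final 1 uM, ~EC50), compound titration, 5 h at 37 °C. CCF4 loaded 1 h at RT; 460/530 nm ratio gave %activity and AC50.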
With `CCCCCOc1ccccc1C(=O)NCCCC(=O)O`, the activity change, negative = inhibition is -1.98%.

Take `C=CCOc1nc2c(c(=O)n(C)c(=O)n2C)n1Cc1ccc(Cl)cc1`: the activity change, negative = inhibition was -8.76%.

Regarding `CCCOc1ccc(/C(O)=C2/C(=O)C(=O)N(CCN3CCOCC3)C2c2ccccc2)cc1` (stereo not given), the activity change, negative = inhibition is 4.9%.

On to `Cc1ccc2cc(CN(C(=O)c3ccco3)c3ccccc3)c(=O)[nH]c2c1`, for which the activity change, negative = inhibition is 2.15%.

Consider `CCCNC(=O)N(C)c1nncnc1C(=O)NC`, for which the activity change, negative = inhibition is 2.36%.

Take `CC(=O)N1CCN(C2c3cccc4cccc(c34)C2NS(=O)(=O)c2ccccc2)CC1` (stereo not given): the activity change, negative = inhibition was -9.38%.

Consider `CCN(CC)S(=O)(=O)c1cccc2c(N(C)C)cccc12`, for which the activity change, negative = inhibition is -17.2%.

Consider `Cc1cc(N2C(=O)C(=O)/C(=C(/O)c3ccccc3)C2c2cccs2)no1` (stereo not given), for which the activity change, negative = inhibition is 19%.

Turning to `CC1C[C@@]2(NC(=O)NC2=O)C(C)CN1C` (stereo not given in full), the activity change, negative = inhibition is -4.32%.

As for `CCOC(=O)c1ccc(N2CC(O)=C(c3nc4ccccc4c(=O)[nH]3)C2=N)cc1`, the activity change, negative = inhibition is -8.54%.

With `COC(=O)c1ccc(CSc2nc(N3CCOCC3)c3c(c2C#N)CC(C)(C)OC3)o1`, the activity change, negative = inhibition is -8.92%.

Regarding `CCC(CC)C1C(C#N)=C(N)Oc2n[nH]c(C)c21` (stereo not given), the activity change, negative = inhibition is -13.2%.

On to `COc1ccc(C(=O)NCC(=O)n2nc(C)cc2C)cc1OC`, for which the activity change, negative = inhibition is -1.54%.

As to `CC(C)CC(=O)Nc1ncnc2c1C(=O)CC(C)(C)C2`, the activity change, negative = inhibition was -2.65%.

Take `c1ccc(CSc2nnc(SCc3ccccn3)s2)nc1`: the activity change, negative = inhibition is 3.91%.

`O=C(O)C1CCCCN1S(=O)(=O)c1cccc2nsnc12` (stereo not given): the activity change, negative = inhibition is 1.79%.

Regarding `Cn1c(=O)c2c3c(sc2n2c(SCC(N)=O)nnc12)CC(C(C)(C)C)CC3` (stereo not given), the activity change, negative = inhibition is 19.6%.

Regarding `CCOC(=O)C(NC=O)(NC(C)(C)C)C(=O)OCC`, the activity change, negative = inhibition is 4.66%.

As to `CCOC(=O)c1ccc(NC(=O)COc2ccccc2OC)cc1`, the activity change, negative = inhibition was 0.388%.

With `O=S(=O)(/C=C/c1ccccc1)Nc1ccc2c(c1)OCO2`, the activity change, negative = inhibition is -26.9%.

On to `CC(C)(C)NC(=O)/C=N/O`, for which the activity change, negative = inhibition was 23.2%.

On to `Cc1ccc(OCC(=O)N(C)CCc2ccccn2)cc1`, for which the activity change, negative = inhibition is 5.19%.

In the case of `O=C(O)c1cc2sccc2s1`, the activity change, negative = inhibition is -6.24%.

With `COc1cc(C2C(C(C)=O)=C(O)C(=O)N2c2ccc(Br)cn2)ccc1O` (stereo not given), the activity change, negative = inhibition was -15.5%.

With `Cc1[nH]c2ccc(F)cc2c(=O)c1SC(F)(F)C(F)C(F)(F)F` (stereo not given), the activity change, negative = inhibition is 10.1%.

For the compound `CN(C)CC(O)COc1ccc(C(C)(C)c2ccc(OCC(O)CN(C)C)cc2)cc1` (stereo not given), the activity change, negative = inhibition is 1.57%.

For the compound `CCC(CC)n1[nH]c(=O)cc1N`, the activity change, negative = inhibition is 14.2%.

Take `COc1ccc(C(C)=O)cc1CSCCC(=O)O`: the activity change, negative = inhibition is 2.2%.

Consider `COc1ccc(NC2CC(=O)N(C)C2=O)cc1` (stereo not given), for which the activity change, negative = inhibition was -9.34%.

`Cc1nnc2n(-c3ccccc3)c(=O)c3c4c(sc3n12)COC(C)(C)C4`: the activity change, negative = inhibition is -10.7%.

In the case of `CN1C(=O)NC(c2ccccc2)C2=C1CN(Cc1ccccc1)C2=O` (stereo not given), the activity change, negative = inhibition is 1.92%.

For the compound `COc1cccc(N2CCN(c3ncnc4c3[nH]c3ccc(F)cc34)CC2C)c1` (stereo not given), the activity change, negative = inhibition is -137% (active).

Consider `N#Cc1c(-c2ccco2)cc(C2CC2)nc1N`, for which the activity change, negative = inhibition is 9.72%.

With `COC(=O)c1ccc(C2/C(=C(/O)c3ccc(OC)cc3)C(=O)C(=O)N2c2cc(C)on2)cc1` (stereo not given), the activity change, negative = inhibition is -13.5%.

With `CC(=O)[C@H]1CC[C@H]2[C@@H]3CCC4=CC(=O)CC[C@]4(C)[C@H]3[C@H](O)C[C@]12C`, the activity change, negative = inhibition was 2.54%.

On to `Cc1ccc(N2C(=O)CC3(CC4C=CC3C4)C2=O)cc1` (stereo not given), for which the activity change, negative = inhibition is 4.88%.

As for `COc1cccc(/C(O)=C2/C(=O)C(=O)N(CCN(C)C)C2c2ccc(Br)cc2)c1` (stereo not given), the activity change, negative = inhibition was 20.3%.

Take `CC(C)C1Cc2c(sc3c2c(=O)n(Cc2ccccc2)c2nncn32)CO1` (stereo not given): the activity change, negative = inhibition is -11.6%.

Consider `Cc1cc(C)c2nc(SCCC#N)nc(C)c2c1`, for which the activity change, negative = inhibition is 11.8%.

As for `COc1cc(-c2nn3c(-c4ccco4)nnc3s2)cc(OC)c1OC`, the activity change, negative = inhibition was -0.323%.
